In the supplement of paper PMC10849652:
Of roughly 7,900 targets only a part is listed; those with a hit were picked by preference. About 0.6% of all pairs of compound and target were hits.

compound: C1=CC2=C(C=CC(=C2)/C=C\3/C(=O)NC(=NCC4=CC=CS4)S3)N=C1; test: log2 fold change, soluble protein after heating vs DMSO (PISA); higher = thermal stabilisation; K562 cells, 10 uM, 30 min; active = over 0.2 and 3.5 SD of the protein, either way, in both replicates (recomputed)
Outline: (§1)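 Thermal stability values are relative to control samples and come from duplicates. They are expressed as log2 fold changes. For measurement, K562 cells (2×10^6 cells/mL) received 10 μM compound for 30 min, and aliquots were heated for 3 min over 48°C-58°C, pooled, and extracted at 4°C in PBS with 0.5% NP-40. Soluble protein, the supernatant after 21,000xg for 90 min, was quantified by TMTpro 16plex LC-MS/MS with equalised channel sums.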

Sequence of UniProt Q96LU5 (Q96LU5 whole entry, looked up): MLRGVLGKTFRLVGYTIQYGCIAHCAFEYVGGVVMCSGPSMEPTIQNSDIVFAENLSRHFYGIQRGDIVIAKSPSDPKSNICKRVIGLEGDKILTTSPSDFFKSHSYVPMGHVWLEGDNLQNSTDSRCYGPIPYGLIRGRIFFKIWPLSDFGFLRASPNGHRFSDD
Sequence of UniProt Q9H1B7 (Q9H1B7 whole entry, looked up): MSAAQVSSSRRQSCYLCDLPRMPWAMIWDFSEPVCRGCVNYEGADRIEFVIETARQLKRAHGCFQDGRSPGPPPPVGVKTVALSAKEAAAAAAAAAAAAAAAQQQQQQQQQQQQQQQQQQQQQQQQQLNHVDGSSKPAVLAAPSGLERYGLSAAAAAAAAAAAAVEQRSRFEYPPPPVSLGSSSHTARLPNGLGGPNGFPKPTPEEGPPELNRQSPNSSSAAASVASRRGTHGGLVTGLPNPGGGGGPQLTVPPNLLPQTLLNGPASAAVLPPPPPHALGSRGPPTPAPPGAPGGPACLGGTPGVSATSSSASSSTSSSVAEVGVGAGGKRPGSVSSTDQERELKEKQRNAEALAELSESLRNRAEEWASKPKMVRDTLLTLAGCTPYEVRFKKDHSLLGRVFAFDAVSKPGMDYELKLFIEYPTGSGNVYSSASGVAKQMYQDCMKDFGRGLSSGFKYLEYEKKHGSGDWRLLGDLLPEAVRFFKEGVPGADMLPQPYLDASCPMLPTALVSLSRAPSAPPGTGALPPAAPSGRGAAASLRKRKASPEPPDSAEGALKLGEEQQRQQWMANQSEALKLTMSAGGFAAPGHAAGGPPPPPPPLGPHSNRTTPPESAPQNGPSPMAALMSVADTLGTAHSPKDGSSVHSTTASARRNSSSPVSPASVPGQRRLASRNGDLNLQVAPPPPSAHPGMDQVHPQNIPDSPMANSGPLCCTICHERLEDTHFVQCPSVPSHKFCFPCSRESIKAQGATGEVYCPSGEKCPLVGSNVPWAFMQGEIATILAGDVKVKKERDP
Sequence of UniProt Q9NQ29 (Q9NQ29 whole entry, looked up): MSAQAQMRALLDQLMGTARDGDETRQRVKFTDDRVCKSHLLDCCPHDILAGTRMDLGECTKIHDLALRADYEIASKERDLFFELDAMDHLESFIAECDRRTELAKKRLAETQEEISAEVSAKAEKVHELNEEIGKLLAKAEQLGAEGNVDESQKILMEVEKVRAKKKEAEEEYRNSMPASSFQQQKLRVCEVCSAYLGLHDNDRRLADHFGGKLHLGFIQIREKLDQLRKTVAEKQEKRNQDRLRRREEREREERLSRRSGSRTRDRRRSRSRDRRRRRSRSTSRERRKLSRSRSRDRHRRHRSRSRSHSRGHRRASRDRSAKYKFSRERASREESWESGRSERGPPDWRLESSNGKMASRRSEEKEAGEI
Sequence of UniProt Q14676 (Q14676 whole entry, looked up): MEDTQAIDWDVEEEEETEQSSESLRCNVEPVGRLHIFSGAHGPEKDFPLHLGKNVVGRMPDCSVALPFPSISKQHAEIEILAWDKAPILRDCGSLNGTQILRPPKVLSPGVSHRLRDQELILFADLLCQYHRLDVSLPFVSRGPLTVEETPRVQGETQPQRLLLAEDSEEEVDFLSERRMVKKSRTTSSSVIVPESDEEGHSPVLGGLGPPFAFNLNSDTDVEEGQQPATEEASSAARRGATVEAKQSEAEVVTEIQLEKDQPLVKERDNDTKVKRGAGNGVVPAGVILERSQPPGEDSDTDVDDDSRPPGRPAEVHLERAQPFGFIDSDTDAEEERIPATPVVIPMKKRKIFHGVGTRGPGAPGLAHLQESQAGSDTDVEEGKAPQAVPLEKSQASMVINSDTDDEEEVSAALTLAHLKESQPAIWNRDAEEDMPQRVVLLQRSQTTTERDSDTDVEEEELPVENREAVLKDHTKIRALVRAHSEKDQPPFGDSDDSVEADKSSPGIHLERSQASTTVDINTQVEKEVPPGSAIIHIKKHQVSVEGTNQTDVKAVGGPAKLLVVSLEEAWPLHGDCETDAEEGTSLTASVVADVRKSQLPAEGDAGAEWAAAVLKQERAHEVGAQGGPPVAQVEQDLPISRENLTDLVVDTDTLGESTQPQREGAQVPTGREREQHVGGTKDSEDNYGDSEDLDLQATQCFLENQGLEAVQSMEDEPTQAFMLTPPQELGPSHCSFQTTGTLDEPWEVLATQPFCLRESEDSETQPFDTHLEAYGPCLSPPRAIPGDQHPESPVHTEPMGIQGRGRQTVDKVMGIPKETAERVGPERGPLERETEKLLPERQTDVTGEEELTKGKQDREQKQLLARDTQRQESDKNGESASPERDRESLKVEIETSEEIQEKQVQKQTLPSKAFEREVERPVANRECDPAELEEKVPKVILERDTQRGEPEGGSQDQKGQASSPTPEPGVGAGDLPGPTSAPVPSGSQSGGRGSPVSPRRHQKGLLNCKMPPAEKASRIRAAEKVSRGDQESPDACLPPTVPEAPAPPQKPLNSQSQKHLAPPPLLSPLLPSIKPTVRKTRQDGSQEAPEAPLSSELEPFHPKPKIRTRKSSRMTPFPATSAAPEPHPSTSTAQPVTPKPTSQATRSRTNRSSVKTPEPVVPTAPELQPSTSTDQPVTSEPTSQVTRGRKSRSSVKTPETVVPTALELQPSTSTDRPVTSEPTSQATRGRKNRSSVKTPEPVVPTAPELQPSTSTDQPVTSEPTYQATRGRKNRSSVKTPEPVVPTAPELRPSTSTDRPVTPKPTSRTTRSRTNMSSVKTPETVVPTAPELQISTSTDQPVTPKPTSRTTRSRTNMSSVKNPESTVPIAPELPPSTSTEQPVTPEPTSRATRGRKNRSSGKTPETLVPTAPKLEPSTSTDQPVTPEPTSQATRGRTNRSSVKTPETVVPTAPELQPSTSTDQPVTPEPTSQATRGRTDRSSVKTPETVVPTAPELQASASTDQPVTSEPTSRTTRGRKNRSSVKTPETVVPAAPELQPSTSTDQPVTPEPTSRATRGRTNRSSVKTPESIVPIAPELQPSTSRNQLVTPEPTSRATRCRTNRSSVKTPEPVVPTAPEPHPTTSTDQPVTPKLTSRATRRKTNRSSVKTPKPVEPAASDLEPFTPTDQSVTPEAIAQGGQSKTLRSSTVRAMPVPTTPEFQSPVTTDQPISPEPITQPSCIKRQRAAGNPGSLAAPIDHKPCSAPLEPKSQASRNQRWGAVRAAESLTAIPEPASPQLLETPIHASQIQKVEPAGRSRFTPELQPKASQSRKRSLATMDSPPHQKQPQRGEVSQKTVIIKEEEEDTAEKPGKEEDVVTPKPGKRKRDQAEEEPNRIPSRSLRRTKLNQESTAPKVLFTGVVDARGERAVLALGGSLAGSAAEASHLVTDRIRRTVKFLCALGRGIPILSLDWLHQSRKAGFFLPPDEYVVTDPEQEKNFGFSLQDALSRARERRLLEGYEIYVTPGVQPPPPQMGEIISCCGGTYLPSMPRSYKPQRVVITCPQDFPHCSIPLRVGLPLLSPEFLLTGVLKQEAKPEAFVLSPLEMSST
Sequence of UniProt Q6P9B6 (Q6P9B6 whole entry, looked up): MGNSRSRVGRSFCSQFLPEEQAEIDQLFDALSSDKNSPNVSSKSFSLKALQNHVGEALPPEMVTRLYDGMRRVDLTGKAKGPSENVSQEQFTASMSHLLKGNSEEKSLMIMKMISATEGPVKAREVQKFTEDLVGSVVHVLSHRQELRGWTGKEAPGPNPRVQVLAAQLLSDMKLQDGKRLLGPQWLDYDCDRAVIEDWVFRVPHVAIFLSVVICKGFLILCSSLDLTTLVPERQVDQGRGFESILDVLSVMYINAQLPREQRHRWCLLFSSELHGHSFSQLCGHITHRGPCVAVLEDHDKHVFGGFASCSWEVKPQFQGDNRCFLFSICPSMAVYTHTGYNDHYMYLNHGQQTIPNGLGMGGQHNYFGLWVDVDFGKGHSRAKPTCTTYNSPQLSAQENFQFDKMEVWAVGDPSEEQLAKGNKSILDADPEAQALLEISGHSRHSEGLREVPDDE
Sequence of UniProt Q86V48 (Q86V48 whole entry, looked up): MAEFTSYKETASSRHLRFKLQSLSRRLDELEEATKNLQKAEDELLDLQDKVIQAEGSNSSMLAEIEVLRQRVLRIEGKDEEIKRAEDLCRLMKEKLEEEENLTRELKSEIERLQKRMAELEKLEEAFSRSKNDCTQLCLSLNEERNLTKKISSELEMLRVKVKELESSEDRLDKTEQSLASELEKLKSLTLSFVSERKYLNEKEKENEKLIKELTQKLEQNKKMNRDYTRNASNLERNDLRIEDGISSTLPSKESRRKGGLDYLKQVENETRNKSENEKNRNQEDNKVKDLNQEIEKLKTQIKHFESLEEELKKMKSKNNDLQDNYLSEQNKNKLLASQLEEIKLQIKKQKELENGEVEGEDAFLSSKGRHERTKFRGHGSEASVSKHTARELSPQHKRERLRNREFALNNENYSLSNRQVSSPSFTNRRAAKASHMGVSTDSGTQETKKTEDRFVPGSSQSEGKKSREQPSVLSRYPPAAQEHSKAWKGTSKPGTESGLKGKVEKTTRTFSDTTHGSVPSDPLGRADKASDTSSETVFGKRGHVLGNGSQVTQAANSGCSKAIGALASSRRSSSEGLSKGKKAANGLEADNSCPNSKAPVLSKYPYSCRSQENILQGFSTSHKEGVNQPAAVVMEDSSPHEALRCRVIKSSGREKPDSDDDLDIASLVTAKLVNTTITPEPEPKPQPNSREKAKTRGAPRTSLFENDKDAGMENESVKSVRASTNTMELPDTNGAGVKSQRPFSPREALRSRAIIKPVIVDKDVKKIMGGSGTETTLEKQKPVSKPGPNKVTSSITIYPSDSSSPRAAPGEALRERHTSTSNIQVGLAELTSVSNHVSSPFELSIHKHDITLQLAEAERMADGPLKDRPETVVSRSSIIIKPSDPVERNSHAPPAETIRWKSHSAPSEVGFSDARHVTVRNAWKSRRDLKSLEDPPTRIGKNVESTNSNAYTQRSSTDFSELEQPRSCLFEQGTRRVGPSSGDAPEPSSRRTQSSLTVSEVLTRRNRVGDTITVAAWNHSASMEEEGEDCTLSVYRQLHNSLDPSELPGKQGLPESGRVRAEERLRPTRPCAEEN

log2 fold change, inactive:
MDC1 (UniProt Q14676) 0, MAPKAPK5 (UniProt Q8IW41) 0.019, KRAS isoform 2 (UniProt P01116) 0.005, LTO1 (UniProt Q8WV07) 0.002, MEAK7 (UniProt Q6P9B6) 0.069, KPNA6 (UniProt O60684) 0.013, LSS (UniProt P48449) 0.128, MARK3 (UniProt P27448) 0, KIFBP (UniProt Q96EK5) 0.074, LUZP1 (UniProt Q86V48) -0.131, MARK2 (UniProt E9PC69) 0.115, IRF2BPL (UniProt Q9H1B7) -0.03, MFN1 (UniProt Q8IWA4) 0.07, LUC7L (UniProt Q9NQ29) -0.062, IMMP1L (UniProt Q96LU5) 0.104, IL27RA (UniProt Q6UWB1) 0.021

compound: C1=CC2=NC=CN=C2C=C1/C=C/3\C(=O)NC(=O)S3; test: as above
Outline: as §1

log2 fold change, inactive:
MAPK9 (UniProt P45984) -0.02, MGST3 (UniProt O14880) 0.041, INTS7 (UniProt Q9NVH2) 0.036, LARP1 (UniProt Q6PKG0) -0.001, KDM5D isoform 3 (UniProt Q9BY66) -0.034, MAP2K1 (UniProt Q02750) 0.014, MAP3K20 (UniProt Q9NYL2) 0.038, LUC7L3 (UniProt O95232) -0.02, LBR (UniProt Q14739) 0.034, L2HGDH (UniProt Q9H9P8) 0.01, KDM3B (UniProt Q7LBC6) 0.043, LUC7L2 (UniProt Q9Y383) -0.031, MFN2 (UniProt O95140) 0.008, IPO9 (UniProt Q96P70) 0.096, LSR (UniProt Q86X29) 0.019, MAP4 (UniProt P27816) 0.011, LARP7 isoform 3 (UniProt Q4G0J3) 0.023, MFF (UniProt Q9GZY8) 0.057, METTL18 (UniProt O95568) 0.046, ILF3 isoform 7 (UniProt Q12906) 0.099, LAMP2 (UniProt P13473) 0.101, LRPPRC (UniProt P42704) -0.148, MAPKAPK3 (UniProt Q16644) -0.069, MDC1 (UniProt Q14676) 0.057, MAPKAPK5 (UniProt Q8IW41) 0.052, KRAS isoform 2 (UniProt P01116) 0.019, LTO1 (UniProt Q8WV07) 0.089, MEAK7 (UniProt Q6P9B6) 0.014, KPNA6 (UniProt O60684) 0.059, LSS (UniProt P48449) 0.069, MARK3 (UniProt P27448) 0.008, KIFBP (UniProt Q96EK5) -0.015, LUZP1 (UniProt Q86V48) -0.095, MARK2 (UniProt E9PC69) -0.1, IRF2BPL (UniProt Q9H1B7) 0.064, MFN1 (UniProt Q8IWA4) 0.347, LUC7L (UniProt Q9NQ29) -0.003, IMMP1L (UniProt Q96LU5) -0.022, IL27RA (UniProt Q6UWB1) 0.048
